Screening results (PubChem)
pAkt inh: Akt phosphorylation inhibition; Neuro2A IGF-stimulated pAkt S473 HTRF, 20 min; active compounds read low; activity change, % for hits at 50 µM; 360,000 compounds, 0.32% hits; AID 651550; in the data active means activity change below about -80%; inconclusive means mostly about -51% to -80%
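Neuro2A cells (4,500/well, DMEM with 0.5% FBS) were treated with compound at a single 50 µM final concentration, stimulated with 6 nM IGF for 20 min at 37 °C, and lysed. Phospho-Akt Ser473 was read by HTRF as 665/615 ratio ×10^4.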
Epigenetic reg: regulators of epigenetic silencing causing reporter derepression in mouse cells; 280,000 compounds, 0.2% hits; Potency, µM (titrated, usually from 53.9 µM), hits mostly activators; murine LDR cells, GFP reporter derepression, 30 h; further: nearly all actives have a fitted effect of over 60% in size
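GFP-positive cell count by laser-scanning cytometry (objects 20–120 um) after 30 h, 37 C compound exposure of murine LDR cells; reporter is CMV-GFP integrated at a silenced locus, inducible by HDAC or DNMT inhibitors.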
CCT chaperon mod: modulators of cytosolic chaperonin (CCT/TRiC) activity; purified chaperonin ATPase assay, HTRF ADP detection, 30 min; activity change, % (concentration not given with the values), hits read low; 360,000 compounds, 0.3% hits; AID 651819; in the data active means activity change below about -30%
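TRiC at 40 or 20 nM final (batch-dependent) in 30 mM Tris pH 7.4, 100 mM KCl, 5 mM MgCl2, 1 mM DTT, with compound at single 76 uM and 10 uM ATP, 30 min at 37 deg C. ADP detected by HTRF Transcreener, 665/615 ratio.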
uPA generation: cell surface uPA generation inhibition | Potency, µM (highest dose often 38.3 µM), usual class: inhibitors | 330,000 compounds, 0.31% hits | cell surface uPA generation assay, qHTS; active means well fitted inhibition curve with a large enough effect; inconclusive means small, poorly fitted or top-dose-only effect; inactive means no such curve, though single readings can be large or run the other way; tested in mouse RAW 264.7 cells; further: nearly all actives have a fitted effect of over 55% in size
MmCpn inh: M. maripaludis TRiC chaperonin inhibition. Potency, µM (titrated, usually from 76.9 µM), hits mostly inhibitors. 330,000 compounds, 0.031% hits. purified Mm-Cpn ATPase, ADP Transcreener TR-FRET; further: nearly all actives have a fitted effect of over 80% in size
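TR-FRET (320 nm excitation; 590 and 665 nm emission) reports ADP made from 10 uM ATP by 25 nM enzyme; compounds were preincubated 10 min, reaction run 30 min, both at 37°C.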
MBNL1 CUG block: blocks human MBNL1 binding to CUG repeat RNA; Q9NR56; TR-FRET MBNL1-His/biotin-(CUG)12 binding, 665/545 ratio; Potency, µM (series often up to 57.5 µM), most hits filed as inhibitors; 280,000 compounds, 0.036% hits; active means well fitted inhibition curve with a large enough effect in the signal ratio, with a control signal flat, not every such curve was filed as active; inconclusive means small, poorly fitted or top-dose-only effect, or effect the other way, or a change in a side signal; inactive means no such curve, though single readings can be large or run the other way; the % refers to the signal ratio
Target sequence (Q9NR56 whole entry, looked up): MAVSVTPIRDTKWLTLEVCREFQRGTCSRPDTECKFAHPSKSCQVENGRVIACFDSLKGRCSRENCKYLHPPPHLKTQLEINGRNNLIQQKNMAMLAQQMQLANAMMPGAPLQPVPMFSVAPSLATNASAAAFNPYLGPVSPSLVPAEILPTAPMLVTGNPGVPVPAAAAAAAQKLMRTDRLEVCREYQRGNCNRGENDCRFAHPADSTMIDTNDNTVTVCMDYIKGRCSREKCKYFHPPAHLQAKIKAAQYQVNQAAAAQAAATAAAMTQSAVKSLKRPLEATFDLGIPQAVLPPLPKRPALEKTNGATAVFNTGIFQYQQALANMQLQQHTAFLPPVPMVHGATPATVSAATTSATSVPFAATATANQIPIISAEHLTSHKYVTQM
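TR-FRET readout: Ex 340 nm, 665/545 nm emission ratio, normalized to buffer-only (basal) and MBNL1-(CUG)12 controls. Complex of MBNL1-His with Biotin-(CUG)12, compounds 92 nM–58 uM, incubated 60 min at room temperature.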
Of the large screens only hits and unclear results are named; the others gave an inactive call. Compounds with a hit are over-represented: about 0.97% of the library has one in this group of screens. Unless noted, the call rests on the fitted dose curve; in most records, active means well fitted curve in the direction sought with a large enough effect; inconclusive means small, poorly fitted or top-dose-only effect, or another doubt; inactive means no such curve, though single readings can be large; an effect the other way counts as inactive or inconclusive.

O=C(CSc1nnnn1C1CCCC1)Nc1ccc(F)cc1	pAkt inh -110%
Cc1cc2nccc(-c3cccnc3)n2n1	none
CCN(CC)c1ccc(CNCCCSc2nnnn2C)cc1	none (no result: pAkt inh, CCT chaperon mod, uPA generation, MmCpn inh, MBNL1 CUG block)
Cc1oc(-c2ccc(F)cc2)cc1-c1nn2c(-c3ccoc3C)nnc2s1	pAkt inh -109%
N/C(=N\OC(=O)N1CCOCC1)c1ccc(Br)cc1	uPA generation 10µM
CN(C)c1ccc(NC(=O)CSc2n[nH]c(-c3ccncc3)n2)cc1	none (no result: Epigenetic reg, MmCpn inh, MBNL1 CUG block)
CCOC(=O)C1CCCN(C(=O)c2ccccc2NC(=O)C2=C(C)OCCS2)C1 (stereo not given)	none (no result: Epigenetic reg)
O=C1C(=O)N(CCS(=O)(=O)c2ccccc2)c2ccc(Cl)cc21	uPA generation inconclusive (no result: Epigenetic reg)
CCCNS(=O)(=O)c1ccc(OCC(=O)Nc2ccccc2F)cc1	pAkt inh -102%
CN(C)C(=S)NC(C)(C)C	MmCpn inh 45µM (no result: MBNL1 CUG block)
O=C(CSc1oc(-c2ccco2)nc1S(=O)(=O)c1ccccc1)NCC1CCCO1 (stereo not given)	pAkt inh -101%
Cc1coc(NC(=O)CSc2nc(-c3ccncc3)cc(C(F)(F)F)c2C#N)n1	Epigenetic reg 13µM
O=C1c2cccc([N+](=O)[O-])c2C(=O)N1c1cccnc1	none
CCOc1ccc(Nc2oc(/C=C/c3ccc(OC)c(OC)c3)nc2C#N)cc1	Epigenetic reg 32µM (no result: pAkt inh, CCT chaperon mod, uPA generation, MmCpn inh, MBNL1 CUG block)
Cc1nn(CC(=O)N2CCOCC2)c(=O)c2nn(-c3ccccc3)c(C)c12	none (no result: Epigenetic reg)
C[n+]1ccc2[nH]c3ccccc3c2c1	none (no result: Epigenetic reg, uPA generation, MmCpn inh, MBNL1 CUG block)
CC1(OC(=O)CCc2ccccc2)C(=O)C=C2C=C(c3ccc(C#N)cc3)N(C3CCCC3)C=C2C1=O (stereo not given)	MBNL1 CUG block inconclusive
O=C(NCCCN1CCOCC1)c1ccc2c(c1)N(Cc1cccc(Cl)c1)C(=O)c1ccccc1S2	none (no result: pAkt inh, CCT chaperon mod, uPA generation, MmCpn inh, MBNL1 CUG block)
O=C(Nc1cccc(C(=O)N2CCCCC2)c1)C1CC1	CCT chaperon mod -48.0 (no result: Epigenetic reg, MmCpn inh, MBNL1 CUG block)
CCCCCOC(=O)C(C)Sc1n[nH]c(=O)[nH]c1=O (stereo not given)	none
CCCCOc1ccc(-c2cc(C(F)(F)F)c(C#N)c(SCC(=O)O)n2)cc1	Epigenetic reg 25µM
CCOC(=O)c1cccc(NC(=O)c2cnc3ccccc3n2)c1	pAkt inh -96%, MBNL1 CUG block inconclusive
CCOC(=O)c1c(C)nc2sc3c(=O)n(-c4ccc(C)cc4)cnc3c2c1-c1ccc(OC)cc1	pAkt inh -109.7%
O=C(NCc1cccnc1)c1cccc(NS(=O)(=O)c2ccc(Br)cc2)c1	none (no result: Epigenetic reg, MBNL1 CUG block)
O=C(OCCN1C(=O)c2cccc3c(N4CCOCC4)ccc(c23)C1=O)c1ccc(Cl)cc1	Epigenetic reg inconclusive, MBNL1 CUG block inconclusive
Cc1ccc(C)c(N)c1	none (no result: Epigenetic reg, MBNL1 CUG block)
CCNc1oc(/C=C/c2ccc(OCC)cc2)nc1C#N	uPA generation 3.2µM (no result: Epigenetic reg)
O=S(=O)(c1ccccc1)c1nnn2c1nc(NC1CCCCC1)c1sccc12	none (no result: pAkt inh, CCT chaperon mod, uPA generation, MmCpn inh, MBNL1 CUG block)
[N-]=[N+]=NC1CC(CO)OC1n1ccc(=O)[nH]c1=O (stereo not given)	none (no result: Epigenetic reg)
O=C(NC1CC1)c1cccc(NC(=O)c2cc(S(=O)(=O)N3CCOCC3)ccc2Cl)c1	CCT chaperon mod -32 (no result: Epigenetic reg, MBNL1 CUG block)
C=CCNC(=O)c1ccc2c3n(nc2c1)-c1ccccc1CO3	uPA generation 1.4µM, MBNL1 CUG block inconclusive
CC(NC(=O)C12CC3CC(CC(O)(C3)C1)C2)c1ccc(Cl)cc1Cl (stereo not given)	none (no result: Epigenetic reg)
CCN(CC)C(=O)c1ccc(/C=C/c2c[nH]c3ccccc23)[n+](C)c1	Epigenetic reg inconclusive, MBNL1 CUG block inconclusive
COCCCn1c(=O)c2sccc2n2c(CCCC(=O)Nc3ccc(F)c(F)c3)nnc12	none (no result: pAkt inh, CCT chaperon mod, uPA generation, MmCpn inh, MBNL1 CUG block)
CC[n+]1c(/C=C/c2c[nH]c3ccccc23)ccc2cc(C)ccc21	Epigenetic reg 4.5µM (no result: MBNL1 CUG block)
O=C(NCc1ccc(Cl)cc1)c1cnc2sc(N3CCCCCC3)nn2c1=O	none (no result: pAkt inh, CCT chaperon mod, uPA generation, MmCpn inh, MBNL1 CUG block)
O=C(COc1ccc(F)cc1Br)NCc1nnc2ccccn12	none (no result: Epigenetic reg, MBNL1 CUG block)
Cc1ccc2c(c1)N(CC(=O)N1CCCc3ccccc31)C(=O)CO2	none
CCOc1ccc(/C=C2\SC(=S)N(CCCC(=O)NCCCN3CCOCC3)C2=O)cc1	CCT chaperon mod -38, MBNL1 CUG block inconclusive (no result: Epigenetic reg)
CCCCOc1ccccc1C(=O)N(Cc1ccc(C)o1)C1CCS(=O)(=O)C1 (stereo not given)	uPA generation inconclusive
